Results taken from PMC7819943, “Rice protein-binding microarrays: a tool to detect cis-acting elements near promoter regions in rice”.
In all, about 39,000 sequences were measured (“fluorescence intensity (a.u.)”: median about 4,300, highest 2% from about 39,000 on). This is one part of a sample in which the highest values are shown more often than they occur.

Target: T1, OsSMF1 (Oryza sativa, UniProt Q6ZLB0 1-436)
T1 sequence: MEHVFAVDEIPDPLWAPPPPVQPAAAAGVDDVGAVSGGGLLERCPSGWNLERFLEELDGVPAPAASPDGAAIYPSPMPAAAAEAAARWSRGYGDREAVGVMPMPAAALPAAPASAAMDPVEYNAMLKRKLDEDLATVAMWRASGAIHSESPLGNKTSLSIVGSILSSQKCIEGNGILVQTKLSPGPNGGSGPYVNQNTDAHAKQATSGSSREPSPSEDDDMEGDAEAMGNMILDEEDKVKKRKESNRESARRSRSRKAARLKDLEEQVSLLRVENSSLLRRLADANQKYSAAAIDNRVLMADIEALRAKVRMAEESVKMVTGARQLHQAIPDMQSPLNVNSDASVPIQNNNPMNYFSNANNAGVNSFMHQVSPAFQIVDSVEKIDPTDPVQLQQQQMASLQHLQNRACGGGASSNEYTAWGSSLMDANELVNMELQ
Assay: protein-binding microarray (RPBM); PBS, 2% BSA, 51.3 ng/ul salmon testes DNA, 50 uM zinc acetate, 200 nM TF, 25 C, 1 h; high values mean tight binding
Settings: protein: recombinant; tags: N-terminal polyhistidine and DsRed monomer fusion (pET32a); chain copies: 2; label: CyDye5-dUTP incorporated in the synthesized complementary strand; 3' TTTTT single-stranded linker to array surface; dsDNA, one strand shown
Procedure, shortened: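 Ni–NTA purification followed expression in E. coli BL21-CodonPlus of transcription factors fused N-terminally to a polyhistidine tag and DsRed. At 200 nM in PBS with 2% BSA, salmon testes DNA and 50 µM zinc acetate, the protein was incubated for 1 h at 25 °C with a custom Agilent array that had been primer-extended with Cy5-dUTP and blocked with 2% BSA. After washing, the array was read on an Axon 4000B scanner. The binding signal is per-feature fluorescence intensity in arbitrary units.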

Row | Sequence | binding signal
1 | GACGACTGCTGGTACACGGACATGAGGCTGCAGCCGACGACGGAGTCACCTAGTGCAG | 3480 fluorescence intensity (a.u.)
2 | ACATCTAAAAGTAACTTGAGTTTTCTAAGCAACACATAAGCGGAGTCACCTAGTGCAG | 24700 fluorescence intensity (a.u.)
3 | GGAGTATCCATGCCAGCTAAGCGAGTTGTACAAGGCAAGCCGGAGTCACCTAGTGCAG | 5690 fluorescence intensity (a.u.)
4 | CTAAGGGTCTAAGAGATGATGCTGTGATGAGGTGGATCATCGGAGTCACCTAGTGCAG | 4840 fluorescence intensity (a.u.)
5 | TTGCATCAGGCCCTCTTCAATGATTTAAACAAACAATGGACGGAGTCACCTAGTGCAG | 52300 fluorescence intensity (a.u.)
6 | CAGAATATTTTGTCAGTCACTCTTGATCACTCTAGCAACACGGAGTCACCTAGTGCAG | 3980 fluorescence intensity (a.u.)
7 | CTGCTGCCGTCGCAGAAGGTGCTGACATGGCCAGGGGTGGCGGAGTCACCTAGTGCAG | 45300 fluorescence intensity (a.u.)
8 | CGCTGTGTATATATGTGCAGGTCCATCCATGAGAGGTTGACGGAGTCACCTAGTGCAG | 34900 fluorescence intensity (a.u.)
9 | AAACCAAAACCAAACCGAAGCTTCCCCATCTCGCGTGAACCGGAGTCACCTAGTGCAG | 40800 fluorescence intensity (a.u.)
10 | CGTGGTGGACGGCCTCGACGAGGCGATCTGCCCGGTGGCGCGGAGTCACCTAGTGCAG | 3240 fluorescence intensity (a.u.)
11 | TGCAAATTGCGAGACGGATTTATTAAGCCTAGTTAATCCGCGGAGTCACCTAGTGCAG | 39400 fluorescence intensity (a.u.)
12 | GAAGCCCTAGCCTAGGAGTGAGAGGTCCCACGTCTTCCCCCGGAGTCACCTAGTGCAG | 3780 fluorescence intensity (a.u.)
13 | CTGAGCTGCCACCTCCGCCGCCGCCAGCATGATGGCCTTGCGGAGTCACCTAGTGCAG | 42500 fluorescence intensity (a.u.)
14 | ATTAGATTTACCGCAAACAATGACGTCCTCCCTGCCTGGACGGAGTCACCTAGTGCAG | 4900 fluorescence intensity (a.u.)
15 | AGAAGACGATCTCCTGAGACAAATTGCCAAAATTAAAGAACGGAGTCACCTAGTGCAG | 4830 fluorescence intensity (a.u.)
16 | AGCTTTTCTTTTCTACACAAAGGGAAGGGAAAGAAGAAACCGGAGTCACCTAGTGCAG | 37800 fluorescence intensity (a.u.)
17 | GAAACTTTCCTACGCACAAACTTTCAACTTTTACGTCACACGGAGTCACCTAGTGCAG | 3340 fluorescence intensity (a.u.)
18 | AAGAGGGAGGGGAGGGTTCGCGAACCAGTAGAAAACGGCTCGGAGTCACCTAGTGCAG | 3390 fluorescence intensity (a.u.)
19 | ACAAACTTCCAACTTTTCTATCACATCGTTCCAATTTCAACGGAGTCACCTAGTGCAG | 22100 fluorescence intensity (a.u.)
20 | ATGTTTGAGCATGCAGCAAAGACAGATCTAACACTCAAGCCGGAGTCACCTAGTGCAG | 3970 fluorescence intensity (a.u.)
21 | CTCCTCCATTGCCAGTTGCTACTCATCCTCATCCTCTCCACGGAGTCACCTAGTGCAG | 22600 fluorescence intensity (a.u.)

Row | Sequence | binding signal
22 | TCCCTGCGAAATTGTACACATCAACACAACATAAGGTCGACGGAGTCACCTAGTGCAG | 3700 fluorescence intensity (a.u.)
23 | TTTCACGAAACCCAGTGATCCTGTCAGGTATCCTATGTACCGGAGTCACCTAGTGCAG | 3760 fluorescence intensity (a.u.)
24 | ATACGGCACCATTTACGTGTATATGTGTCGTACATGCATACGGAGTCACCTAGTGCAG | 3470 fluorescence intensity (a.u.)
25 | GTGTGAAAAGATGCTGGCCCAATTAATTTGCGCGCGTCATCGGAGTCACCTAGTGCAG | 48700 fluorescence intensity (a.u.)
26 | GGGAACATTGTGTGCCAAAATTGACTCACGAATATACAAGCGGAGTCACCTAGTGCAG | 3340 fluorescence intensity (a.u.)
27 | AGGAAAGGTTAATTACGTACGTACACGGGAAGGAGTAACCCGGAGTCACCTAGTGCAG | 3340 fluorescence intensity (a.u.)
28 | CCATGGCACCTCCTCCTACGCCAGCACCGCTGCCGTGATGCGGAGTCACCTAGTGCAG | 4800 fluorescence intensity (a.u.)
29 | GTCCAGATTCGTTGTACTAGAATATGTCAGATCCAGTCCTCGGAGTCACCTAGTGCAG | 3410 fluorescence intensity (a.u.)
30 | CCATTGATTGATTATCAGTGGGCGTAATCATCAGTCTAAACGGAGTCACCTAGTGCAG | 42100 fluorescence intensity (a.u.)
31 | ACATGGACTGTGGTGTGGTACACACACGGTATGTCAGAGCCGGAGTCACCTAGTGCAG | 3220 fluorescence intensity (a.u.)
32 | GCCGTGGGAATGGCTGAGGATTAGTGCGCCACGTCAGCAACGGAGTCACCTAGTGCAG | 37300 fluorescence intensity (a.u.)
33 | AAGTCTGCAGTTGCACTGGGAGTTGACAAAGAAGATGACGCGGAGTCACCTAGTGCAG | 3550 fluorescence intensity (a.u.)
34 | TGTCATTGACTCACGTGGGTCCTACATGTCATTGAGCTTTCGGAGTCACCTAGTGCAG | 10300 fluorescence intensity (a.u.)
35 | AGCGTCGCGCCGCGCCACGCCACGCCACGCCACCCCACCACGGAGTCACCTAGTGCAG | 5830 fluorescence intensity (a.u.)
36 | CAAACAATATTCTTTTGTGACTAGATCAAGCCGTAGTGTTCGGAGTCACCTAGTGCAG | 3650 fluorescence intensity (a.u.)
37 | ACCAGGTGGCTACAGCTGGCTAAATACCCAGTCACTACCACGGAGTCACCTAGTGCAG | 3680 fluorescence intensity (a.u.)
38 | GTTCGCGGGCCGCGAACGTCCACGTACTAGACGCCCCTCACGGAGTCACCTAGTGCAG | 4050 fluorescence intensity (a.u.)
39 | TATGTGGACCATAGTGGCCTTCGGCAATATGGATTAGTAGCGGAGTCACCTAGTGCAG | 47700 fluorescence intensity (a.u.)
40 | ATGTCAGGATGCCACGTCACACCCTTTCTTTCCCCTCCTCCGGAGTCACCTAGTGCAG | 45200 fluorescence intensity (a.u.)
41 | TTAATCACTTCTCAAACTTTTAATGCAATGACTTGTGAACCGGAGTCACCTAGTGCAG | 3420 fluorescence intensity (a.u.)
42 | GACGTGGTAAGTTAACTTGGTTAAAATGTGCTGACGTGGTCGGAGTCACCTAGTGCAG | 24700 fluorescence intensity (a.u.)

Row | Sequence | binding signal
43 | TCCATACATTATTGACGTAATCATAAATATACATCCATGTCGGAGTCACCTAGTGCAG | 3360 fluorescence intensity (a.u.)
44 | GAGCAGAAAGACGCGGCTTCTCGAGAGTTCCAAGTTCCAACGGAGTCACCTAGTGCAG | 45200 fluorescence intensity (a.u.)
45 | CCAAACTAAGAGTGTTCAAGGGGAGGGGAAAAGAGAAGATCGGAGTCACCTAGTGCAG | 3660 fluorescence intensity (a.u.)
46 | TTCATCCTCGGCCACTCCTACGTCAAGGCCAAGAGCGGCTCGGAGTCACCTAGTGCAG | 3600 fluorescence intensity (a.u.)
47 | GGTCGATGATGATGATGACGACGACGAGAGGAGGAGAGATCGGAGTCACCTAGTGCAG | 3820 fluorescence intensity (a.u.)
48 | ATATATACCTGCATACACTAGACTAGTATAATACCTGGCACGGAGTCACCTAGTGCAG | 3530 fluorescence intensity (a.u.)
49 | ACACTAATTTCAAGGTTGCTCGTGAGTCATAATCCTGACGCGGAGTCACCTAGTGCAG | 7720 fluorescence intensity (a.u.)
50 | TTTGTGCGTGTTACGAGTGACTTGCGTTTATATCCTGCTTCGGAGTCACCTAGTGCAG | 6490 fluorescence intensity (a.u.)
51 | TCCCTCTGACATGGTTCATTGATAGGTGGACTCTCTATTCCGGAGTCACCTAGTGCAG | 3240 fluorescence intensity (a.u.)
52 | CACCTTCTTCAAGCTCCCTCCTCTGAAGCCTCTTCTTCTTCGGAGTCACCTAGTGCAG | 34900 fluorescence intensity (a.u.)
53 | AGCTCAGCTCTCTCTGCTCTGCTCTTTGCTCGATAACGACCGGAGTCACCTAGTGCAG | 33600 fluorescence intensity (a.u.)
54 | TGTGGTGGCTGAGTCATCGTGGGATCCACGTGGGCCCCACCGGAGTCACCTAGTGCAG | 24700 fluorescence intensity (a.u.)
55 | TGTGAATTGCATCAACCGAAAAGTAGATATTGGAGTATTTCGGAGTCACCTAGTGCAG | 65500 fluorescence intensity (a.u.)
56 | GACCCAAATGTCATAGAGACACGACGGTTCACATGTCATACGGAGTCACCTAGTGCAG | 3900 fluorescence intensity (a.u.)
57 | GGGCCCCACAACCACCCCATAAATAAAGCAACACAACAACCGGAGTCACCTAGTGCAG | 53000 fluorescence intensity (a.u.)
58 | TCCCTTGACGGTTTTGGCTGACGTGGCGCCTAGGTGGCTACGGAGTCACCTAGTGCAG | 30000 fluorescence intensity (a.u.)
59 | TCATCTCATCTCTCCACGTCACCCGACTCCGACTCCGTGGCGGAGTCACCTAGTGCAG | 16900 fluorescence intensity (a.u.)
60 | CCGTTTCCGAATCTCGAGGCGCAAGAGGCCATCGAACGGCCGGAGTCACCTAGTGCAG | 38300 fluorescence intensity (a.u.)
61 | TTTGGTGCGAGCGAAATACCAGGATCTTTATACACATAGCCGGAGTCACCTAGTGCAG | 58000 fluorescence intensity (a.u.)
